Measured values from PubChem BioAssay AID836 (Columbia University Molecular Screening Center, 2007).
Screen size: about 91,000 compounds; about 160 (0.18%) were called active.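 How the source made its calls: active means inhibition above the batch mean plus 3 SD and confirmed as a hit by visual image inspection (cut at about 30% in these data, passing the limit was not always enough); inconclusive means above the inhibition threshold but rejected on visual inspection; inactive means the rest.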 For the sample, actives were picked, then their nearest neighbours and some compounds at random.

Assay: modifiers of F-actin cytoskeleton organization, primary screen, imaging, HUVEC, phalloidin staining, high-content imaging (AID 836)
Settings: HUVEC TNFa F-actin phalloidin imaging, at 2 µM, hits give high values

inhibition, inactive:
CCn1c(SC)nc(O)c(C(c2ccc(OC)c(O)c2)c2c(O)nc(SC)n(CC)c2=O)c1=O 10.2%
Cc1cccc(COc2ccccc2/C=N/Nc2ccc([N+](=O)[O-])cc2)c1 15.8%
O=C(Nc1cc(C(F)(F)F)ccc1Cl)c1cc2nc3c(c(C(F)(F)F)n2n1)CCCC3 0.6%
C/C(=N/NC(=O)c1ccc(NC(=O)c2ccc(F)cc2)cc1)c1ccccc1 -18.2%
O=C(CNC(=O)c1ccccc1)NCC(=O)OCc1ccc(Cl)cc1 -29.4%
Cc1ccc(-c2nc(C)sc2CC(=O)O)cc1 7.2%
c1ccc(C2CCC(N3CCC(N4CCCCC4)CC3)CC2)cc1 (stereo not given) 26.6%
CCOC(=O)CSc1ncc(-c2cccc(Cl)c2)cn1 -17.9%
Cc1nc(NC2=NC(C(=O)Nc3ccc(Cl)cc3)CC(=O)N2)nc2ccccc12 (stereo not given) 7.9%
CC1Cc2ccccc2N1CC(=O)Nc1ccc2c(c1)OC(F)(F)O2 (stereo not given) -0.7%
Cc1cccc(-n2cnc(C(=O)Nc3cccnc3)c2)n1 1.4%
O=C(CSCc1ccc([N+](=O)[O-])cc1)NCCSCc1ccccc1 -4.8%
O=C(/C=C/Nc1ccccc1OC(F)(F)F)C(F)(F)F 6.2%
CC(=O)c1nn(-c2cccc(Br)c2)cc1C(=O)c1cccc2ccccc12 18.2%
COc1ccc(C(=O)c2c(C)oc3cc([N+](=O)[O-])c(O)c([N+](=O)[O-])c23)cc1 3.1%
CC(=O)c1cn(CCCCCCCCCCn2cc(C(C)=O)c(=O)[nH]c2=O)c(=O)[nH]c1=O 6.8%
CCC(=O)NC(NCC1CCCO1)C(Cl)(Cl)Cl (stereo not given) -23.7%
C=CCOc1cccc(CNn2cn[nH]c2=S)c1 0.7%
CC(C(=O)Nc1ccc(F)c(F)c1F)N1CCCCCC1 (stereo not given) 9.4%
O=C1CN(c2nc(-c3ccccc3)c3cc(Br)ccc3n2)c2ccccc2N1 -17.8%
CCC(=O)OCc1c(C(F)(F)F)nn(C)c1Oc1cccc(C(F)(F)F)c1 -4%
Cc1ccc(S(=O)(=O)N(CC(=O)NCCSC2CCCCC2)c2ccccc2F)cc1 1.5%
CC(C)NC(=O)NC(=O)COC(=O)c1ccc(NC(=O)CC#N)cc1 2%
O=C(O)COc1ccc(-c2nccc(-c3cccs3)n2)cc1 29.5%
O=C(CSc1ccccc1)Nc1ccc(NC(=O)c2ccco2)cc1 20.5%
Cc1cc(OC(=O)c2ccc(Cl)cc2)cc(=O)n1C 2.4%
O=[N+]([O-])c1cccc(-c2nnc3c4ccccc4c4ccccc4n23)c1 5.3%
Cc1ccccc1NC(=O)c1ccccc1NS(=O)(=O)c1cccc2cccnc12 -7.4%
Cc1ccc(-c2nnc(-n3nnc4ccccc43)c3ccccc23)cc1 -2%
c1ccc2c(C[n+]3csc4ccccc43)cccc2c1 1.4%
Cc1cccc(N(CC(=O)Nc2ccc(-c3nc4ccc(C)cc4s3)cc2)S(C)(=O)=O)c1 29.8%
O=C(Nc1nc(-c2ccc3c(c2)OCO3)cs1)c1ccncc1 -6.9%
COc1ccc(CCN(C(=O)COc2ccccc2)c2nc(-c3ccccc3)cs2)cc1OC -22.5%
O=C(CSc1ccc(/C=N/NC(=O)c2cccc(F)c2)o1)Nc1ccccc1 1.1%
CC(C)(C)Cc1nnc(NC(=O)c2cc(-c3ccccc3)nc3ccccc23)s1 15.7%
N#C/C(=C/c1ccc(Cl)cc1)NC(=O)c1ccccc1 -6.5%
CC1=C(C(=O)Nc2ccc(Cl)cc2)C(c2ccco2)NC(=O)N1 (stereo not given) -60.1%
O=C1c2oc3ccccc3c(=O)c2C(c2cccc(O)c2)N1c1ccccn1 (stereo not given) -31.1%
CCOC(=O)NNC(=O)c1ccc(Cl)cc1 18%
O=C1c2cccc3cc(Br)cc(c23)C(=O)N1Nc1ccccc1 -0.3%
CC(=O)N1Cc2ccccc2CC1C(=O)O (stereo not given) -11.9%
C=CCn1c(Oc2ccc(C(=O)OC)cc2)nc2c1c(=O)n(C)c(=O)n2C 13.6%
Cc1occc1C(=O)NNC(=S)NCC(C)C -20.3%
Cc1ccc(NC(=S)Nc2ncccc2C)c(C)c1 -17.2%
O=C(Cc1ccccc1)N/N=C/c1ccc(Cl)cc1Cl 0.1%
CCNC(=S)Nc1cccc(Cl)c1C 11.2%
CCCCNC(=O)CCn1c(=S)[nH]c2cc3c(cc2c1=O)OCO3 -16.1%
Cc1ccc(N2CCN(C3=NC(=O)/C(=C\c4cccs4)S3)CC2)cc1 24.1%
Cc1c(Nc2cc(N3CCCC(C)C3)c3nonc3c2[N+](=O)[O-])c(=O)n(-c2ccccc2)n1C (stereo not given) 3.1%
Cc1nn(-c2ccccc2)c(Cl)c1C(=O)Nc1ccccc1 -7.8%
CCC(C)n1c(-c2cc(OC)c(OC)c(OC)c2)nc2nc3ccccc3nc21 (stereo not given) -3.2%
Cc1cccc(NC(=S)N2CCC(c3nc4ccccc4s3)CC2)c1 -9.4%
CSc1ccc(C#N)cc1NC(=O)c1cccc(Cl)c1 3.3%
O=C(NC1CCc2ccccc21)C12CN(Cc3ccccc3)CC1C(c1cccc([N+](=O)[O-])c1)=NO2 (stereo not given) 11.9%
O=C(NC1CCN(C(=S)NCc2ccco2)CC1)c1ccc(F)cc1 9.8%
CC(=O)NNc1cc(=O)c2c(=O)n(C)c(=O)n(C)c2[nH]1 -8.3%
CCOC(=O)C1=C(CN2CCc3ccccc32)NC(=O)NC1c1cc(C)ccc1C (stereo not given) -13.1%

inhibition, active:
O=C(Nc1nc(-c2ccncc2)cs1)C1COc2ccccc2O1 (stereo not given) 55.6%
CCOC(=O)Cn1c(SC)nc2sc3c(c2c1=O)CC(C)(C)OC3 81.7%
CCCCCCOC(=O)NCC(O)c1ccccc1 (stereo not given) 61.8%
